Sampled rows, rich in hits. Any-hit rate of the full collection: about 7.5%.
HCV inhibitor – inhibitors of hepatitis C virus infection. Huh7.5.1 HCVcc-Cre infection, luciferase reporter, 44 h. Potency, µM (series often up to 41.8 µM), inactives show at the top dose activity change, negative = inhibition, actives largely listed as inhibitors. hit rate 3.4% among 340,000; also: potency is read from the fitted curve at half-maximal effect
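Cells seeded at 1,000/well and cultured 4 h, then compounds added followed by HCVcc-Cre virus (~0.5 moi). After 44 h further culture, luciferase substrate was added, plates held 15 min at room temperature, and luminescence read for 15 sec.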
FMDV inh – foot and mouth disease virus antiviral activity; hit rate 1.2% among 410,000; FMDV antiviral cell-based qHTS; Potency, µM (titrated, usually from 57.9 µM), for inactives: top-dose activity change, negative = inhibition, hits mostly inhibitors; calls by dose curve; tested in HEK293T cells; also: read-out not given here; potency is read from the fitted curve at half-maximal effect; nearly all actives have a fitted effect of over 45% in size
Vaccinia mCherry – inhibitors of vaccinia virus infection (mCherry reporter signal); Vaccinia virus mCherry reporter infection, fluorescence; AID 720579; hit rate 0.63% among 310,000; Potency, µM (series often up to 36.5 µM), inactives show at the highest dose activity change, negative = inhibition, usual class: inhibitors; calls by dose curve; tested in A549 cells; also: potency is read from the fitted curve at half-maximal effect; nearly all actives have a fitted effect of over 35% in size
Giardia FBPA inh – Giardia lamblia aldolase inhibition. purified Giardia FBPA. Potency, µM (titrated, usually from 59.6 µM), for the others: at the top dose activity, negative = inhibition, usual class: inhibitors. hit rate 0.71% among 290,000. AID 2451; also: potency is read from the fitted curve at half-maximal effect; nearly all actives have a fitted effect of over 55% in size
Target sequence (A8B2U2 whole entry, looked up): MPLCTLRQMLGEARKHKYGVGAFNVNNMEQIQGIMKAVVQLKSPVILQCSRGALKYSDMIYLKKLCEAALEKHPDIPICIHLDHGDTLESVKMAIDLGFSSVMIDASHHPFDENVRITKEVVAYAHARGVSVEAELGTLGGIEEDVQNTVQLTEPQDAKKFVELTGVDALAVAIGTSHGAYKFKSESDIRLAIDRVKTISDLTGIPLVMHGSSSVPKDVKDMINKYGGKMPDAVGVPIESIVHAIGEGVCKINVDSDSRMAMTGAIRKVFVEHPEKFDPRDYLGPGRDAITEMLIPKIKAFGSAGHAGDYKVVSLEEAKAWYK
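Giardia FBPA (40 nM reagent) was preincubated 10 min at RT with compound (up to 57.5 uM final), then substrate plus GAPDH/TPI/NAD/arsenate coupling system with diaphorase/resazurin was added; resorufin fluorescence (525/598 nm) was read after 20 min.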
HCMV inh – blocks human cytomegalovirus replication; hit rate 4.5% among 410,000; activity change, negative = inhibition, % at 57.5 µM; HFF cells, HCMV-luciferase reporter, 72 h; hits give low values; in the data active = activity change below about -60%; inconclusive = no clear call, values can overlap the other calls; inactive = above about -39%
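Luciferase read-out from HCMV-luciferase-infected HFFs (MOI 1 PFU/cell) 72 h post infection at 37C; compounds added after 16 h cell attachment; activity normalized between buffer-only basal and Salinomycin (10uM) inhibitor controls.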
VACV Venus inh – inhibitors of vaccinia virus (Venus reporter); AID 720580; hit rate 0.46% among 330,000; Potency, µM (top dose mostly 36.5 µM), for inactives: top-dose activity change, negative = inhibition, most hits filed as inhibitors; Vaccinia virus Venus reporter expression, fluorescence; calls by dose curve; tested in A549 cells; also: potency is read from the fitted curve at half-maximal effect; nearly all actives have a fitted effect of over 30% in size
An asterisk follows results filed as active; i = inactive; u = inconclusive; x = no result given; [ ] = remark or other dose. Unless noted, calls follow the shape of the dose curve; as a rule, active = well fitted curve in the direction sought with a large enough effect; inconclusive = small, poorly fitted or top-dose-only effect, or another doubt; inactive = no such curve, though single readings can be large; an effect the other way counts as inactive or inconclusive. % is scaled to controls: 0 for no effect and ±100 for the full control effect.

SMILES	HCV inhibitor	FMDV inh	Vaccinia mCherry	Giardia FBPA inh	HCMV inh	VACV Venus inh
O=C(Nc1cc(Cl)ccc1-n1cncn1)c1ccco1	-15.4%	-6.7%	x	x	33.4	x
O=C1/C(=C\c2cccc([N+](=O)[O-])c2O)SC(=S)N1Cc1ccccc1	-15.5%	u	x	-11.7%	-63.6*	x
COc1ccc(/C=N/Nc2ncnc3c2[nH]c2ccc(C)cc23)c(OC)c1OC	u	0.4%	-14.1%[7.34 µM]	-3.5%	-80.2*	-10.0%[7.34 µM]
O=C(CC[C@H]1O[C@@H](n2ccc(=O)[nH]c2=O)[C@H](O)[C@@H]1O)N1CCN(Cc2cccc3ccccc23)CC1	x	0.0%	24.0%	x	3.2	2.1%
CCN(CC)S(=O)(=O)c1ccc(N2CCOCC2)c(NS(=O)(=O)c2ccc(C(C)C)cc2)c1	-8.9%	65.4%	-9.1%	5.2%	-24.4	-5.6%
COc1ccc(C(CNC(=O)COc2cc(C)cc(C)c2)N2CCOCC2)cc1 (stereo not drawn)	x	-10.8%	-18.3%	x	u	-9.5%
Cc1nc(N2CCN(c3ccccc3)CC2)[nH]c(=O)c1C	27.1%	-11.1%	i	-20.9%	-23.4	-20.0%
Cc1noc(C)c1C(=O)Nc1cccc(S(=O)(=O)N2CCCCC2)c1	-5.9%	-26.5%	x	x	-34.7	x
Cc1cccc(NC(=O)C2CCN(S(=O)(=O)c3ccc4c(c3)OCCCO4)CC2)n1	u	u	i	x	-78.9*	-7.8%
Cc1ccc(C(=O)Nc2nc3ccccc3c(=O)s2)cc1	8.91µM*	x	i	u	-23.4	-11.4%
O=C(OCc1ccccc1)N1CCC2CC1c1cc(N3CCOCC3)ccc12 (stereo not drawn)	0.316µM*	3.2%	u	x	14.5	-8.5%
COc1cc2c(C(=O)N3CCN(c4ccccc4C)CC3)c(C)oc2cc1Br	11.2µM*	u	-8.6%	0.1%	-36.9	-5.4%
CCc1ccc(CNC(=O)CN2C(=O)c3cccnc3Oc3ccc(C)cc32)cc1	x	-9.4%	i	x	u	-16.2%
O=C(CCCC(=O)c1ccc(F)cc1)c1ccc(F)cc1	0.0%	55.3%	-13.8%	4.0%	-79.9*	-13.2%
O=C1CC(c2ccccc2)CC2=C1C=Nc1ccccc1N2 (stereo not drawn)	-27.4%	u	-3.0%	6.4%	-76.8*	-20.3%
O=c1c2cc(F)ccc2sn1-c1ccc(F)cc1	u	-8.5%	-22.7%	x	x	-28.2%
NC(=O)CCn1c(C(=O)c2ccc(Cl)cc2)c2ccccc2[n+]1[O-]	11.4%	2.4%	-6.9%	5.8%	-88.1*	1.1%
Cc1ccc(C(=O)NNC(=O)c2cccc(S(=O)(=O)N3CCN(c4ccccc4)CC3)c2)cc1	-2.6%	-14.3%	i	19.4%	21.4	-18.6%
Cc1cc2ccccc2n1CCNC(=O)Cc1cccc2ccccc12	6.31µM*	-26.9%	i	-0.8%	34.1	0.6%
CCOC(=O)CNS(=O)(=O)c1cc(-c2nnc(Nc3cccc(O)c3)c3ccccc23)ccc1C	x	12.3%	-10.3%	x	12.4	-13.2%
CC(C)Oc1ccc(C(CCN)C2CCCCC2)cc1 (stereo not drawn)	u	-24.5%	12.6µM*	u	-98.9*	u
NC(=S)N/N=C/c1ccc(/C=N/NC(N)=S)cc1	-6.5%	-16.5%	x	1.0%	-18.5	x
COc1cccc(CN2CCC2(C)C(=O)Nc2ccc(Cl)c(Cl)c2)c1F (stereo not drawn)	x	-26.8%	i	x	-4.9	2.2%
COc1cccc2nc3c(C(=O)NCCN(C)C)cccc3cc12	u	0.2%	3.55µM*	x	-101.5*	4.47µM*
O=S1(=O)C=C(SCc2ccccc2)Nc2ccccc21	-2.2%	-12.0%	x	1.9%	-19.4	u
SMILES	HCV inhibitor	FMDV inh	Vaccinia mCherry	Giardia FBPA inh	HCMV inh	VACV Venus inh
CCOCc1cnc(C)nc1NCC(=O)c1c(C)[nH]c2ccccc12	20.7%	18.1%	u	4.3%	-79.7*	-14.6%
Cc1cc(C)c(C#N)c(Sc2nc(C)c([N+](=O)[O-])c(C)c2C#N)n1	x	22.4µM*	u	x	-37.9	u
O=C1CCC[C@@H]2C[C@@]3(C[C@@H]4CCN1[C@H]24)Nc1cc([N+](=O)[O-])ccc1NC3=NCc1ccccc1	x	x	-10.6%	x	x	-28.6%
Cc1ccc(N2CCN(C(=O)C3CCN(c4ncnc5c4nc4n5CCCCC4)CC3)CC2)c(C)c1	x	u	-13.5%	x	-61.5*	-25.0%
Cc1ccc(-n2c(=O)c3ccc(C(=O)NCc4ccco4)cc3n(CC(=O)Nc3ccccc3C(F)(F)F)c2=O)cc1	x	7.0%	-1.4%	x	-35.3	-5.4%
O=C(CSC1=NNC(c2ccccn2)S1)Nc1ccc(C(F)(F)F)cc1 (stereo not drawn)	-2.2%	-15.3%	u	6.4%	-74.7*	u
COc1cccc(C(C[N+](=O)[O-])c2c(C)[nH]n(-c3ccccc3)c2=O)c1 (stereo not drawn)	9.6%	-9.2%	-1.3%	12.6µM*	6.6	-7.9%
O=C(O)c1ccccc1N/N=C/C1=C(N2CCOCC2)C(=C\c2ccccc2)/CC1	8.1%	-10.2%	u	-4.6%	0.0	5.4%
CCc1ccccc1NC(=O)CCCSc1nc(-c2ccco2)cc(C(F)(F)F)n1	x	-6.8%	-14.3%	x	-9.5	-3.1%
Cc1nn(CCO)c2ncc(C(=O)c3cc(Cl)ccc3O)cc12	-14.0%	-7.4%	8.8%	12.1%	-0.5	6.2%
O=C(NCCOc1ccc(Cl)cc1)c1cccc(S(=O)(=O)N2CCCC2)c1	15.8µM*	u	x	x	-68.3*	x
Cc1c(C(=O)c2cccc3ccccc23)c2cccc3c2n1[C@H](CN1CCOCC1)CO3	u	-28.5%	-25.4%	-9.0%	-98.1*	u
Nc1ccc(N=Nc2ccccc2)c2cccnc12	2.51µM*	37.1%	x	7.0%	388.9	x
CCOc1cc(/C=C2\COc3ccccc3C2=O)cc(Br)c1OCC(=O)N(C)C	u	10µM*	u	-9.2%	-39.0	u
Nc1c(C(=O)Nc2ccc(Br)cc2)sc2nc(-c3ccco3)ccc12	u	u	u	-3.4%	-60.1*	-29.0%
C=CCN(CC=C)CC(O)CN(c1cc([N+](=O)[O-])ccc1OC)S(=O)(=O)c1ccccc1 (stereo not drawn)	12.3%	39.5%	-9.9%	-1.7%	-107.3*	-10.9%
COc1ccccc1C(=O)N/C(=C\c1cn(S(=O)(=O)N(C)C)c2ccccc12)C(=O)N1CCN(C)CC1	x	12.5%	-16.4%	x	-11.3	-14.9%
CCOc1ccc(S(=O)(=O)Nc2ccc(C(=O)N(CC)CC(=O)NCc3cccs3)cc2)cc1	x	-13.0%	i	x	-72.2*	-15.7%
Cc1cccc(N2CCN(C(=O)CSc3nc4ccccc4nc3N3CC(C)OC(C)C3)CC2)c1C (stereo not drawn)	6.31µM*	u	-18.5%	6.7%	-4.5	-8.8%
CNC(=S)N1CCN(c2nc(-c3ccc(F)cc3)cs2)CC1	u	-17.8%	x	-0.2%	u	x
COCCNC(=O)C(c1ccc(C)o1)N(C(=O)c1snc(C(N)=O)c1N)c1cc(C)cc(C)c1 (stereo not drawn)	-9.5%	x	-11.7%	1.4%	-78.5*	u

Assay outcomes: PubChem BioAssay, National Center for Advancing Translational Sciences (NCATS)
